Screening results from PubChem.
Only some compounds are listed: those with a hit (about 2.4% of all), similar ones and a draw of the others.
GLS inhibitor = qHTS for Inhibitors of Glutaminase (GLS) | GLS enzymatic activity, qHTS titration | Potency, µM (highest dose often 45.5 µM), without a hit: at the top dose activity change, negative = inhibition, most hits filed as inhibitors | actives 0.21% (n = 410,000); also: % is scaled to controls: 0 for no effect and ±100 for the full control effect
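Assay buffer: 45 mM KH2PO4 pH 8.2, 0.02% Tween-20. hKGA acts on L-glutamine (1 mM solution added); product glutamate is reported by an oxidase/peroxidase Amplex Red coupling, with fluorescence taken at baseline and 30 min.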
POLB inh = qHTS Assay for Inhibitors of DNA Polymerase Beta; P06746; Pol beta primer extension/strand displacement, fluorescence kinetic; Potency, µM (top dose mostly 114 µM), without a hit: at the top dose activity change, negative = inhibition, hits mostly inhibitors; actives 1.3% (n = 340,000); also: % is scaled to controls: 0 for no effect and ±100 for the full control effect
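Values derive from four-parameter Hill fits of normalized kinetic data: reads at 0 and 10 min following addition of 50 nM substrate to 10 nM Pol beta preincubated 15 min with compound.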
Pol kappa inh = qHTS for Inhibitors of Polymerase Kappa. purified Pol kappa, fluorescent DNA synthesis assay, 10 min. actives 0.53% (n = 400,000). DNA polymerase kappa (Homo sapiens), Q9UBT6. AID 588579, 2011. Potency, µM (doses to about 107 µM), for inactives: at the highest dose activity, negative = inhibition, actives largely listed as inhibitors; also: % is scaled to controls: 0 for no effect and ±100 for the full control effect
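10 nM Pol kappa preincubated 15 min at room temperature with compounds, then reaction started with substrate at 50 nM final. Fluorescence read kinetically at 0 and 10 min; buffer-only wells served as negative control.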
POLI inh = qHTS for Inhibitors of Polymerase Iota; DNA polymerase iota (Homo sapiens), Q9UNA4; Pol iota fluorescent replication assay, 10 min; Potency, µM (series often up to 115 µM), for the others: at the top dose activity, negative = inhibition, actives largely listed as inhibitors; actives 1% (n = 390,000); AID 588590, 2011
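Fluorescent replication assay read twice, at 0 min and 10 min after adding 50 nM (final) substrate. Enzyme (10 nM) and compounds were first incubated 15 min at room temperature; enzyme-free buffer wells were negative controls.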
POLH inh = qHTS for Inhibitors of Polymerase Eta; DNA polymerase eta (Homo sapiens), Q9Y253; recombinant Pol eta, fluorescent DNA replication assay; Potency, µM (highest dose often 114 µM), without a hit: at the top dose activity change, negative = inhibition, actives largely listed as inhibitors; actives 1.2% (n = 390,000); AID 588591, 2011; also: % is scaled to controls: 0 for no effect and ±100 for the full control effect
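Fluorescent replication assay: 50 nM final substrate added after a 15 min room-temperature compound preincubation with 10 nM enzyme. Signal taken at 0 min and again at 10 min.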
GCN5L2 inh = qHTS Assay for Inhibitors of GCN5L2; Histone acetyltransferase KAT2A (Homo sapiens), Q92830; GCN5L2 HAT assay, ThioGlo1 CoA-SH fluorescence; Potency, µM (series often up to 58.9 µM), for inactives: at the highest dose activity change, negative = inhibition, actives largely listed as inhibitors; actives 0.21% (n = 390,000); AID 504327, 2011; also: % is scaled to controls: 0 for no effect and ±100 for the full control effect
Target sequence (Q92830 whole entry, looked up): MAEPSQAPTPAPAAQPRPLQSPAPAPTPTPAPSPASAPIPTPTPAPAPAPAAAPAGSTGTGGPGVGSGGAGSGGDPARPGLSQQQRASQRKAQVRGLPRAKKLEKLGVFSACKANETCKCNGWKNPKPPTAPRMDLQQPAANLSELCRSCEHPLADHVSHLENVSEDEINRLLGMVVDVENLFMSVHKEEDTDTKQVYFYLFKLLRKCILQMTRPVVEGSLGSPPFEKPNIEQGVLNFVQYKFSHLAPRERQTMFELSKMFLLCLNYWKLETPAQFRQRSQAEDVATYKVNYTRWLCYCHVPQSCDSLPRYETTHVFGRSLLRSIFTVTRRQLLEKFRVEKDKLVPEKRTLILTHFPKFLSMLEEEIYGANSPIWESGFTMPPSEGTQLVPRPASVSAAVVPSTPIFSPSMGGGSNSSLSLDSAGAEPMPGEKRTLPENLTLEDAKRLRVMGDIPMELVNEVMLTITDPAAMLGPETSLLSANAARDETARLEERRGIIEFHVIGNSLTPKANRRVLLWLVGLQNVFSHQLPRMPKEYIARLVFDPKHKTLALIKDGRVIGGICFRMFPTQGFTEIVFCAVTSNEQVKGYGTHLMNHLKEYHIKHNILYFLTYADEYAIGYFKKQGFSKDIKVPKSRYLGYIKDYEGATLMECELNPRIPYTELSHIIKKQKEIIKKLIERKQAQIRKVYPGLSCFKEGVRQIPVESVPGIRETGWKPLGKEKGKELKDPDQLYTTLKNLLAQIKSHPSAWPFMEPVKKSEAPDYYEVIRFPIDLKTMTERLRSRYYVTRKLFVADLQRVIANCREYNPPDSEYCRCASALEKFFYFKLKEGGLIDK
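Compounds, pin-transferred from DMSO stocks, meet 20nM GCN5L2 for 15 min before the reaction begins with H3(1-25) peptide (75uM) and acetyl-CoA (70uM). Thiol-reactive ThioGlo1 reports CoA release over 20 min at room temperature.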
Starred values were filed as active, the others as inactive; ? = inconclusive; nt = no result shown; [ ] = another dose, or the depositor's remark. Calls follow the shape of the dose curve; as a rule, active = well fitted inhibition curve with a large enough effect; inconclusive = small, poorly fitted or top-dose-only effect, or another doubt; inactive = no such curve, though single readings can be large or run the other way. Potency is read from the fitted curve at half-maximal effect.

SMILES	GLS inhibitor	POLB inh	Pol kappa inh	POLI inh	POLH inh	GCN5L2 inh
O=C(N/N=C/c1oc(O)c2ccccc12)c1ccccc1O	5%	20%	-22%	-14%	-3%	-1%
Cc1ccc(-c2cc(C(=O)N3CCN(c4ccccc4O)CC3)c3ccccc3n2)cc1	7.1µM*	nt	-8%	19%	-13%	-2%
O=C(O)CNC(=O)CNC(=O)CNC(=O)CSC(=O)c1ccccc1	-16%	nt	nt	nt	nt	nt
Cc1ccc(-c2cc[n+](Cc3ccccc3)cc2)cc1	?	-24%	-1%	121%	-7%	-5%
CCOC(=O)CCC(=O)OC1C(OC2C(C)C(OC3CC(C)(OC)C(O)C(C)O3)C(C)C(=O)OC(CC)C(C)(O)C(O)C(C)C(=O)C(C)CC2(C)O)OC(C)CC1N(C)C (stereo not given)	0%	nt	nt	nt	nt	nt
CN(C)c1ccc(CC2C(=O)Nc3ccccc32)cc1 (stereo not given)	0%	-5%	-12%	25µM*	-19%	2%
COC(=O)CSc1nc(-c2ccccc2)cc(-c2ccco2)c1C#N	-2%	28µM*	-29%	38%	0%	-8%
Cc1cccc(NC(=O)c2cc(-c3ccco3)nc3ccccc23)n1	-4%	20%	-4%	-6%	-17%	-13%
CN=c1scc(C)n1/N=C/c1cc(Br)c(O)c(OC)c1	-4%	1%	-4%	168%	-8%	-24%
CCCCc1cc(=O)oc2c(CN3CCCC3)c(O)ccc12	29%	-2%	-5%	14%	3%	?
CN(C)c1ccc(/C=C/N2C=CCc3c2ccc2ccccc32)cc1	nt	nt	50µM*	?	nt	nt
COC(=O)CCC(=O)OC1(C)C(=O)C2=CN(Cc3ccc4c(c3)OCO4)C(c3ccc(OC)cc3)=CC2=C(Br)C1=O (stereo not given)	0%	nt	-22%	?	-11%	nt
CCS(=O)(=O)C1=NN2C(=N)/C(=C\c3ccc(OC(=O)c4ccco4)c(OC)c3)C(=O)N=C2S1	10%	-25%	-30%	?	79µM*	-26%
CC1(C)C(=O)Nc2ccccc2N1C(=O)CSc1ncccn1	4%	?	?	45µM*	?	0%
COc1ccc(Cc2nn3c(Cn4nnc5ccccc54)nnc3s2)cc1	-19%	35µM*	-11%	?	?	-7%
CSC[C@H](NC(=O)Cc1c(C)c2cc3c(C)c(C)oc3cc2oc1=O)C(=O)N[C@@H](Cc1ccccc1)C(=O)O	16%	9%	2%	6%	-1%	-17%
O=C(/C=C/c1ccco1)N1CCN(S(=O)(=O)c2cccs2)CC1	-12%	50µM*	-13%	40µM*	?	-3%
COC1=C/C(=C/c2c(N)n3c(nc2=O)sc2cc(S(C)(=O)=O)ccc23)C=CC1=O	?	-1%	-32%	?	28µM*	-11%
CCCCOC(=O)CSC1=C(C#N)C(c2ccccc2OCC)C(C#N)C(=O)N1 (stereo not given)	9%	12%	-38%	79µM*	-15%	-24%
N#C/C(=C1/SC[C@@H](c2ccc(Cl)cc2Cl)S1)n1ccnc1	0%	nt	nt	nt	nt	nt
CCN(CC)c1ccc(NC(=O)c2ccco2)cc1	35%	0%	-13%	35%	-18%	-5%
